Results: ChEMBL document CHEMBL3988442, “University of Dundee, Small-Polar-MMV Screening Library” (2021)
About 13,000 (27%) of roughly 48,000 compounds showed an effect of 50% or more. This is one part of the list.

test system: Wolbachia pipientis; assay: Anti-Wolbachia Cell-Based Screen; format: functional; parameters: scale not given: in the data most compounds retested in dose-response had high values; conditions: 5 µM

Compound | Percent Effect [%]
CC(O)c1cn(CC2CCN(C(=O)CN(C)C(C)C)CC2)nn1 (centres undefined) | -14.32
CCCc1n[nH]c(C2CN(CC(=O)N(C)Cc3ccco3)CCO2)n1 (centres undefined) | -31.39
C[C@@H]1CN(C(=O)C2(Cn3cccn3)CC2)CC[C@@]1(O)C1CCOCC1 | 103.7
CSCc1nc(CCNC(=O)c2cnn(C(C)C)c2)cs1 | -0.3441
COc1cccc(SCC(=O)N2CCCC(N3CCCC3=O)C2)c1 (centres undefined) | 3.036
CC(C)S(=O)(=O)Cc1cccc(NC(=O)c2ccc[nH]2)c1 | 19.64
CC(NC(=O)NCCCn1cncn1)c1ccc2c(c1)OCCO2 (centres undefined) | 5.809
CC(O)CN1CCN(C(=O)CCOc2ccccc2F)CC1 (centres undefined) | 109.3
COCCn1ccnc1CN1CCc2[nH]cnc2C1c1cccc(O)c1 (centres undefined) | 85.01
N#CCCN1CCC(=Cc2ccccc2)CC1 | 4.186
CCn1cc(CN2CCCn3nc(CNS(C)(=O)=O)cc3C2)c(C)n1 | -7.534
CC(C)(C)c1n[nH]cc1CN1CCc2nc3ccsc3c(=O)n2CC1 | -17.99
CC(Cc1ccsc1)NC(=O)c1cc(N2CCNC2=O)ccc1F (centres undefined) | -0.338
Cc1cc(=O)[nH]c(CCNC(=O)C(c2ccc(F)cc2)N(C)C)n1 (centres undefined) | 1.632
CS(=O)(=O)N1CCOC2(CCCC2)C1 | -2.404
COc1cc2c(cc1-c1nc3c(cnn3C(C)C3CC3)[nH]1)OCO2 (centres undefined) | -2.531
CC(C)c1cc(C(=O)N(c2ccc(F)cn2)C2CCOCC2)on1 | -4.853
CC1CN(C(=O)c2ccn(-c3cccc(Cl)c3)n2)CCO1 (centres undefined) | 3.639
Cn1nc(C2CCCN(C(=O)Cc3ccsc3)C2)c2nccnc21 (centres undefined) | -16.9
CC1CCN(c2ccnc3ccc(Br)cc23)CC1 | -3.339
COc1ccccc1CN1CC(O)CN(C(=O)OCC(C)C)CC1=O (centres undefined) | 126.7
COC(=O)c1ccc(CN2CCC(c3noc(C)n3)CC2)s1 | 44.67
CCCN(CCc1ccccn1)C(=O)Cn1cc(C)cn1 | 98.5
Cc1ccc(NC(C)C(=O)N(C)Cc2cccc(F)c2)cc1C(N)=O (centres undefined) | -12.41
CCOCc1nc2c(c(N3CC=CC3)n1)CCN(Cc1ccco1)CC2 | -6.095

Compound | Percent Effect [%]
COc1cccc2c1OCC(C(=O)N1CCN(S(C)(=O)=O)CC1)C2 (centres undefined) | 0.5994
Cn1nccc1NC(=O)Cn1ccc(-c2ccc3c(c2)OCO3)n1 | 132.1
COc1c(C2CCCN2c2ncnc3ccsc23)c(C)nn1C (centres undefined) | 5.005
Cc1cccc(C(=O)Nc2ccc(OC3CCOCC3)c(C)c2)n1 | 4.017
Cc1ccc(N2CCC3(CN(Cc4ccncc4)CCC3(F)F)C2)nn1.O=C(O)C(F)(F)F.O=C(O)C(F)(F)F (centres undefined) | 101.6
CN(Cc1nc(-c2ccccc2)no1)Cc1cnc(N2CCOCC2)s1 | 97.7
COc1ccc(C)c2c1N(C(=O)c1cnc(C)s1)CCC2 | 46.61
CO[C@H]1CN(C(=O)c2ccc[nH]2)[C@@H]2COC[C@H]12 | 98.6
Cc1ccc(=O)n(CC2(O)CCN(Cc3ccsc3)CC2)n1 | -12.71
CCOc1c(Cl)cccc1NS(=O)(=O)c1cc(C)c(C(=O)O)s1 | -12.6
CC(C)(C)C(O)CN1CCN(CC(=O)NC2CCOCC2)CC1 (centres undefined) | 4.367
Cc1cc(CN(CC(N)=O)CC(C)C)no1 | -21.97
Cn1cc(CN2CCC(CCC(=O)NC3CC3)CC2)cn1 | -12.61
c1ccc(-c2nc(SCc3nnc(C4CC4)o3)n[nH]2)nc1 | -8.457
Cc1ccc(-c2noc(CN3CCOC(CN(C)C)C3)n2)cc1F (centres undefined) | -11.04
O=C(Nc1cnn(CCN2CCOCC2)c1)c1ccccc1O | -9.189
CC(C)c1cnc(CN(C)C2CCN(CCc3ccccn3)C2)o1 (centres undefined) | -3.925
NC(=O)c1csc(N2C[C@@H](CN3CCCCC3)[C@@H](CO)C2)n1 | 104.1
Cc1cnc(C)c(-c2cc(O)c3c(c2)CN(c2ncccn2)CCO3)n1 | -18.62
Cc1ccccc1N1CCCN(C(=O)CCCn2ccnc2C)CC1 | 7.495
CCNC(=O)N1CCC(Nc2nccc(NCC)n2)CC1 | -9.692
O=S(=O)(NCCC(O)c1cccs1)c1ccccc1 (centres undefined) | 2.573
Cc1noc(COCC(=O)N2CCCCC2c2nccs2)n1 (centres undefined) | -17.81
COc1cc(Cl)cc(C(=O)N2CCC3(CC2)CNC(=O)C3)c1 | -6.802
COCCCN(C)C(=O)c1cccc(Nc2cnccn2)c1 | 100

Compound | Percent Effect [%]
CC(NC(=O)C1CCN(C(=O)C2CC2)CC1)c1nncn1C(C)C (centres undefined) | -33.62
O=C(c1nccc2ccccc12)N1CCCCC1Cn1cccn1 (centres undefined) | 116.9
COCCOc1ccc(-c2noc([C@@H]3CCCN3C3CCC3)n2)cn1 | -15.03
CC(C)C1CN(Cc2nccn2C(C)C)CCC(=O)N1CC1CC1 (centres undefined) | -13.37
CCCc1nnc(N(C)CC2CCN(CC(C)C)C2)o1 (centres undefined) | 22.96
O=C1NCCN(C(=O)c2cn3ccsc3n2)C1c1cccc(F)c1 (centres undefined) | -4.51
CC(C)Cc1noc(COc2ccc(N(C)C(N)=O)cc2)n1 | -17.39
CCn1ncc(C(=O)N2CCN(CC3CCCO3)CC2)c1C (centres undefined) | -12.64
CC1c2ncc(CN3CCN(C)CC3)n2CCN1Cc1cnn(C)c1.O=C(O)C(F)(F)F.O=C(O)C(F)(F)F.O=C(O)C(F)(F)F (centres undefined) | 96.74
CCOCCN1CCN(Cc2nnc(-c3occc3C)o2)CC1 | -3.196
CCc1nc(C(=O)N2CCN(CCc3ccc(OC)cc3)CC2)c[nH]1 | -9.12
Cn1cc(C(=O)NC[C@H]2OC[C@@H]3CCN(C4CCOCC4)C[C@@H]32)cn1.O=C(O)C(F)(F)F | -10.96
Cc1cccc(C(=O)N2CCn3c(CN4CCN(C)CC4)cnc3C2)n1 | -13.05
Cn1ccc(CN2CCCC(CNS(C)(=O)=O)C2)cc1=O (centres undefined) | 2.475
Cc1nn(C)c(C)c1CN(CCO)C(=O)C1COc2ccccc2C1 (centres undefined) | -4.476
CNC(=O)[C@@H]1CN(C(=O)C(C)C)C[C@H]1c1ccnc(N2CCCC2)n1.Cl | 109.4
c1ccc(CN2CCC(CNc3ncnc4c3CCNCC4)CC2)cc1 | 97.41
CC(C)c1cc(C(=O)NCC(O)C2CCOCC2)nn1C(C)(C)C (centres undefined) | -4.207
CNC(=O)N1CCOCC1c1c(C)nn(C)c1C (centres undefined) | -10.34
CN1CCN(S(=O)(=O)c2cccc(S(=O)(=O)C3CCS(=O)(=O)C3)c2)CC1 (centres undefined) | 83.09
O=C(NCCc1ccccc1)NCC(O)c1cccc(F)c1 (centres undefined) | 91.4
CC(C)N1CCc2ncn(C(C)C)c2C1C(=O)NCCN1CCCC1 (centres undefined) | -11.46
COCCN1C(=O)[C@]2(CC[C@@H]3CN(C(=O)NCC(C)C)C[C@@H]32)N=C1C | -10.16
Cc1nn(C)cc1-c1ccnc(N(C)Cc2ccc(F)cc2)n1 | 21.27
O=C(NCc1nc(C2CC2)no1)N1CCOC(c2ccccc2F)C1 (centres undefined) | 3.199

Compound | Percent Effect [%]
Cc1cccc(CN2CCC3(CCC(CC(=O)N(C)C)CC3)CC2)n1.O=C(O)C(F)(F)F | -48.49
COc1ncc(-c2nccn2C(C)CCn2cccn2)cn1 (centres undefined) | -0.87
CCCc1nnc(N2CCCC(c3nnc(Cn4ccnc4)n3C)C2)s1 (centres undefined) | 0.1518
Cc1ccc(-c2[nH][nH]c(=O)c2CCN)cc1 | 116.2
Cc1csc2c(C3CCCN(C(=O)CCn4ccnc4)C3)nc(C)n12 (centres undefined) | 85.68
CCCC(C)NC1CCN(c2ccc(-n3ccnc3C)cc2)CC1 (centres undefined) | -8.3
Fc1ccc(CN2CCCC(Cn3cncn3)C2)c2ncccc12 (centres undefined) | 0.09463
CC(C)(NS(C)(=O)=O)c1nc(-c2ccc(F)c(F)c2)no1 | 108
CNS(=O)(=O)c1ccc(CNC(=O)c2c(C)oc(C)c2C)cc1 | 84.51
COCCNc1c(-c2ccc(Cl)cc2)c(=O)c1=O | 106.9
CCCc1noc(CCCC(=O)N2CCCC(n3ccnc3C)C2)n1 (centres undefined) | -4.622
CCc1nc(C2CCCN(C(=O)c3ccc(F)cc3)C2)no1 (centres undefined) | 103.7
CCC(=O)N1CCC2(CC1)CC(Oc1ccccc1)CO2 (centres undefined) | -6.284
O=C(NCCN1CCCc2ccccc21)c1scnc1Cl | 4.891
O=C(CC1CC1)N1CCN(Cc2ccncc2)c2ncccc2C1.O=C(O)C(F)(F)F.O=C(O)C(F)(F)F | 106.6
CC(C)CN(Cc1ccccn1)Cc1ccccc1OCC(=O)O | 7.517
Cc1noc([C@@H]2C[C@@H]3CCN(CC4CC4)C[C@H]3O2)n1.O=C(O)C(F)(F)F | -0.5641
O=C(Cc1cc(F)cc(Cl)c1)N[C@@H]1CCNC[C@H]1O | -5.906
CCCc1cc(C(=O)N2Cc3cnc(C(C)(C)C)nc3C2)ccn1 | -16.23
COCC1CN(C(=O)c2ccoc2)Cc2cnn(CC3CCOCC3)c21.O=C(O)C(F)(F)F (centres undefined) | 114.4
Cc1ccnc(NCCSc2nccn2C)n1 | -1.785
CNC(=O)[C@H]1C[C@@H]2CN(S(=O)(=O)c3ccc(F)cc3)C[C@@H]2N1C.O=C(O)C(F)(F)F | -8.738
Cc1cc(CN2CCN(C(=O)Nc3cccnc3)CC2)on1 | -15.13
O=C(CCc1ccncc1)NCc1csc(Br)c1 | 90.69
